This is a sample that favours compounds with a hit; in the whole collection about 1.6% have one here.
KCNQ2 inh = blocks the rat KCNQ2 potassium channel | O88943 | CHO-K1 KCNQ2, FluxOR thallium flux, 20 min; stronger effect = lower value | B-score at 10 µM | actives 1.1% (n = 310,000) | AID 2156;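 active = fluorescence ratio B-score at most minus 3 library SDs, with starting brightness B-score within 2 library SDs, cut at about -5.5 in these data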
Target sequence (O88943 whole entry, looked up): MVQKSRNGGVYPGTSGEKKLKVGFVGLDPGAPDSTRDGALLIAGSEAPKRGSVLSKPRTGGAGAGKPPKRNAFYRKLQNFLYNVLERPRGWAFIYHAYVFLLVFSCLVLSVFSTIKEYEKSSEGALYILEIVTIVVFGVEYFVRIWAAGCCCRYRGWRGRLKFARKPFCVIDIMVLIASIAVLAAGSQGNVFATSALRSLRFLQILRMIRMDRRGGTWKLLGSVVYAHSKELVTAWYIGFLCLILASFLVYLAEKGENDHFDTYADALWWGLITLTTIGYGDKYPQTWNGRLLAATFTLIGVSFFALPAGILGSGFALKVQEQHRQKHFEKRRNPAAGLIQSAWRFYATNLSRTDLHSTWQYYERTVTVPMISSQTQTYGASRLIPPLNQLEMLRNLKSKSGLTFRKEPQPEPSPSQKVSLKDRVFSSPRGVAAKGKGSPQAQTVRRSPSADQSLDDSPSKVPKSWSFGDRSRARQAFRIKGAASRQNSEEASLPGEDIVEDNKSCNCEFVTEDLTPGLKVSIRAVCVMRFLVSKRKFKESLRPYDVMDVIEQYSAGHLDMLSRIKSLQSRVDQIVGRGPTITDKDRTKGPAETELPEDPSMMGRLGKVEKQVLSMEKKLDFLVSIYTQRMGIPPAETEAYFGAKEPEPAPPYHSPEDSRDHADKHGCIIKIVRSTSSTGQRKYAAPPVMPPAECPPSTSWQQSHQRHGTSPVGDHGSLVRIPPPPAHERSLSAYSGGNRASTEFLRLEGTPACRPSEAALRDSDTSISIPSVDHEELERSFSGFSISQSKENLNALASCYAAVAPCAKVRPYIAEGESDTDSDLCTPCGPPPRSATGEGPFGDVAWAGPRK
KCNQ2 enhance = KCNQ2 (rat) channel potentiation. O88943. CHO-K1 KCNQ2, FluxOR thallium flux fluorescence; stronger effect = higher value. B-score at 10 µM. actives 0.54% (n = 310,000). AID 2239;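 active = fluorescence ratio B-score at least 3 SD of library B-scores, with initial fluorescence B-score within 3 of them, cut at about 5.3 in these data; same plate scores as AID 2156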;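 note: B-score of peak minus minimum over baseline fluorescence ratio after K+ and Tl+ stimulus; positive B-score means potentiation of KCNQ2 with more thallium influx and brighter signal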
An asterisk follows results filed as active; i = inactive; x = no result shown.

SMILES	KCNQ2 inh	KCNQ2 enhance
CC1(C)CC(C(CCN(Cc2ccccc2)C(=O)c2ccco2)c2ccc(F)cc2)CCO1 (centres undefined)	i	x
CCCn1c(=O)c(C(=O)NCc2ccc3c(c2)OCO3)c(O)c2ccccc21	-5.9*	-5.9
CCCN(CCC)CC(O)Cn1cc(/C=C/C(=O)c2cccs2)c2ccccc21 (centres undefined)	i	x
c1ccc(Cn2nnnc2CN2CCN(c3ncccn3)CC2)cc1	i	0.01
COc1cc2cc(C(=O)N3CCOCC3)cc(-c3ccc(C)cc3)c2cc1OC	i	x
CCc1cc2c(C)cc(=O)oc2cc1OC(=O)C1CCCN1C(=O)OC(C)(C)C (centres undefined)	-6*	-6
COc1cccc(CNc2ccc(S(N)(=O)=O)cc2)c1OCc1ccccc1F	i	9.3*
O=C(Cn1ncc2c([nH]c3ccccc32)c1=O)Nc1ccc(CN2CCCCC2)cc1	i	x
CCOc1ccc(OCC)c(NC(=O)CN2CCN(c3cccc(C)c3)CC2)c1	i	1.9
CSc1ncc(Cl)c(C(=O)NCc2cccnc2)n1	i	x
COC(=O)c1cc(-c2c(-c3ccc4c(c3)OCO4)noc2-c2ccsc2)cc([N+](=O)[O-])c1	i	x
Cc1ccc(CN(CC(O)COc2cccc3[nH]cc(C)c23)C(C)(C)C)cc1 (centres undefined)	-6.7*	-6.7
Cc1[nH]c2c([N+](=O)[O-])cccc2c1C	i	x
CCCCc1ccc(NC(=O)C(=O)NCCN2CCN(C(=O)c3ccc([N+](=O)[O-])cc3)CC2)cc1	i	2
CCCCC(=O)Nc1cc(Cl)ccc1C(=O)O	i	0.62
CCCNC(=O)c1ccc(N2CCC3(CC2)CC(c2ccccc2)=NO3)c(NC(=O)Cc2ccc(F)cc2)c1	i	x
Cc1ccc(-n2nnnc2SCC(=O)NC2CCCc3ccccc32)c(C)c1 (centres undefined)	-6.5*	-6.5
COc1ccccc1C(=O)NNC(=S)NC(=O)c1sc2ccccc2c1Cl	i	16*
O=C(NCCCc1nc2ccccc2[nH]1)c1ccc(F)cc1	i	7.3*
Cn1ncc(C#N)c1/N=C/N(Cc1ccccc1)Cc1ccccc1	-5.7*	-5.7
C=C1SC(=Nc2ccccc2Cl)N(C(=O)c2sc3ccccc3c2Cl)C1(C)C	-5.8*	-5.8
CCOc1ccc(NC(=O)C(C)C(Cc2ccc(C)cc2)C(=O)O)cc1 (centres undefined)	i	0.01
O=C(O)c1ccccc1Nc1cc(Cl)c2nonc2c1[N+](=O)[O-]	i	0.04
CCc1cccc(CC)c1NC(=O)c1cc(CN2C(=O)c3ccccc3C2=O)ccc1OC	-8*	-8
CN(C)c1ccc(C=NC(CO)C(O)c2ccc([N+](=O)[O-])cc2)cc1 (centres undefined)	i	x
SMILES	KCNQ2 inh	KCNQ2 enhance
CCOC(=O)C1(c2ccccc2)NC(c2ccccc2C)C2C(=O)N(c3ccc4c(c3)OCO4)C(=O)C21 (centres undefined)	-7*	-7
Cc1cc(C)n(-c2ccc(C(=O)NCc3ccc4c(c3)OCO4)cc2)n1	i	0.49
O=C(NCCCN1CCCC1=O)c1cc(-c2cccnc2)nc2ccc(Cl)cc12	-6.5*	-6.5
O=C(CCS(=O)(=O)c1ccc(Br)cc1)NCc1ccco1	i	0.01
C=CCOc1ccc(/C=N/n2nnnc2N)cc1OC	i	1.9
Cc1cc(C)cc(NC(=O)CSc2nnc(-c3cc(C)[nH]n3)n2N)c1	i	1.9
O=C(Nc1nnc(-c2ccccc2)o1)c1cc(Cl)sc1Cl	i	4.4
COc1ccc(CNc2nc3nc(C)cc(C)n3n2)cc1OC	i	0.53
CCc1ccc2[nH]c(C(=O)Nc3ccc(Br)c(C)n3)cc2c1	i	x
CCOC(=O)C1C(=O)C=C(c2cccs2)CC1c1ccccc1 (centres undefined)	i	x
CCOC(=O)c1ccc(S(=O)(=O)N2CCN(CC(=O)NC(=O)NC3CCCCC3)CC2)cc1	-5.6*	-5.6
ClC(Cl)c1nnc(-c2ccccc2)c(-c2c[nH]c3ccccc23)n1	i	x
CCOC(=O)CN(C(=O)CSc1nnc(-c2ccc(OC)c(OC)c2)o1)c1ccc(F)cc1	-6.6*	-6.6
CC(C)CN(C(=O)COC(=O)CCC(=O)c1ccc(F)cc1)c1c(N)n(Cc2ccccc2)c(=O)[nH]c1=O	i	0.12
COc1ccc(NC(=O)c2cccc(N3C(=O)NC4CC3(C)Oc3ccccc34)c2)cc1 (centres undefined)	i	x
Cn1c(=O)c(/C=C/c2ccccc2)nc2ccccc21	i	x
O=[N+]([O-])c1ccc(CN2CCC(Cc3ccccc3)CC2)cc1	i	0.36
COC(=O)c1sccc1NC(=O)CC1C(=O)NCCN1C(=O)c1ccc(C)c(C)c1 (centres undefined)	i	0.43
COc1cc([N+](=O)[O-])ccc1NC(=O)NCC1CCN(Cc2ccc(Cl)cc2)CC1	-6.1*	-6.1
CCCc1cc(=O)[nH]c(SCC(=O)N2CCCC2=O)n1	i	1.2
NC(=O)CN1C(=O)C(=O)N(Cc2cccc(C(F)(F)F)c2)C1=O	i	1
Cc1cccc(N(CC(=O)NC(C)C)C(=O)CCC(=O)Nc2nccs2)c1	i	0.04

Source: PubChem
